From PubChem BioAssay (NCATS)
Records with an inconclusive call do not appear. Calls of active or inactive are those of the source. Calls follow the shape of the dose curve; as a rule, active = well fitted curve in the direction sought with a large enough effect; inconclusive = small, poorly fitted or top-dose-only effect, or another doubt; inactive = no such curve, though single readings can be large; an effect the other way counts as inactive or inconclusive.

molecular target: Calcium and integrin-binding protein 1 (Homo sapiens) (UniProt Q99828); test: Primary qHTS for Identification of Calcium Integrin Binding Protein 1 (CIB1) Competitor (AID 1508620); conditions: CIB1-GST / FITC-alphaIIb peptide fluorescence polarization; series mostly up to 57.7 µM; activity change, negative = inhibition: at the top concentration;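 also: GST tagged CIB1 binding a fluorescein labelled alphaIIb integrin peptide tracer; top concentration of the series differs between compounds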
Outline: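 Fluorescence polarization competition: CIB1-GST (1 uM final) preincubated with compound 15 min at room temperature, then FITC-labeled alphaIIb peptide (100 nM final) added for another 15 min. Polarization read at Ex 480/Em 540.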
% is scaled to controls: 0 for no effect and ±100 for the full control effect.

Sequence of Calcium and integrin-binding protein 1 (Homo sapiens) (Q99828 whole entry, looked up): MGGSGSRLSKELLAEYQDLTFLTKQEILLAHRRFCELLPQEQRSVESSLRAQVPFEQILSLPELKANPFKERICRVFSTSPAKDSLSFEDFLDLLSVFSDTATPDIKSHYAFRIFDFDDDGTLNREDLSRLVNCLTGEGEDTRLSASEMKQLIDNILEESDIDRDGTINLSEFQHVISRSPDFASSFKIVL

SMILES	outcome	activity change, negative = inhibition
Cc1c(C(=O)Nc2cccc(C(F)(F)F)c2)cc(-c2ccccc2)n1CCCN1CCOCC1	inactive	–
O=C(N[C@@H](COc1ccc2[nH]c(=O)[nH]c2c1)c1ccccc1)c1cccn(Cc2ccc(F)c(F)c2)c1=O	inactive	–
CCc1c(C(=O)C(N)=O)c2c(OCC(=O)O)cccc2n1Cc1ccccc1	inactive	–
Cc1ccccc1-n1c(Cn2ncc3c(N)ncnc32)nc2cccc(C)c2c1=O	inactive	–
O=C(Nc1ccncc1)C(=O)c1cn(Cc2ccc(Cl)cc2)c2ccccc12	–	2.97% (inactive)
CC(=O)N(C)c1cccc(-c2ccnc3c(C(=O)c4cccs4)cnn23)c1	inactive	–
CSCC[C@@H](NC(=O)[C@@H](Cc1ccccc1)NC(=O)CNC(=O)CNC(=O)[C@@H](N)Cc1ccc(O)cc1)C(=O)O	–	4.31% (inactive)
O=c1[nH]c2ccc(Cl)cc2c(N[C@@H]2CN3CCC2CC3)c1-c1nc2ccccc2[nH]1	inactive	–
O=C(Oc1ccc([N+](=O)[O-])cc1)N1CCN(Cc2cccc(Oc3ccccc3)c2)CC1	inactive	–
COc1ccc(N(C(=O)Oc2c(C)cccc2C)c2ccnc(Nc3ccc(N4CCN(C)CC4)cc3)n2)c(OC)c1	inactive	–
Cc1[nH]nc2ccc(-c3cncc(OC[C@@H](N)Cc4c[nH]c5ccccc45)c3)cc12	inactive	–
CCOC(=O)Nc1ccc(NCc2ccc(F)cc2)cc1N	inactive	–
CC(=O)Nc1ccc(OC[C@](C)(O)C(=O)Nc2ccc([N+](=O)[O-])c(C(F)(F)F)c2)cc1	inactive	–
CC(C)N(CCNC(=O)CN1CCCC1=O)C(C)C	inactive	–

tested on: not listed separately; test: Primary qHTS for small molecule stabilizers of the endoplasmic reticulum resident proteome: Secreted ER Calcium Modulated Protein (SERCaMP) assay (AID 1508630); conditions: SH-SY5Y GLuc-SERCaMP (Gaussia luciferase released on ER calcium loss) secretion, thapsigargin, luminescence; series mostly up to 38.4 µM; activity change, negative = inhibition: at the top concentration; also: potency is read from the fitted curve at half-maximal effect
Outline: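 The SH-SY5Y reporter protocol was run at 3 concentrations up to 38.3 uM (primary) or 11 concentrations (follow-up): 16 h compound, 100 nM thapsigargin for 4 h, then extracellular luciferase luminescence.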

SMILES	activity change, negative = inhibition	Potency
O=C(O)CNC(=O)c1c(O)c2ccccc2n(Cc2ccccc2)c1=O	58.9% (inactive)	–
CCN1CCN(C(=O)Cc2ccc(Nc3ncc(F)c(Nc4ccc(C(=O)Nc5ccccc5Cl)cc4)n3)cc2)CC1	0% (inactive)	–
Cc1c(C(=O)Nc2cccc(C(F)(F)F)c2)cc(-c2ccccc2)n1CCCN1CCOCC1	10.2% (inactive)	–
COc1cc2cc(c1Cl)N(C)C(=O)C[C@H](OC(=O)C(C)C)[C@]1(C)O[C@H]1[C@H](C)[C@@H]1C[C@@](O)(NC(=O)O1)[C@H](OC)C=CC=C(C)C2	68.9% (inactive)	–
C[C@H]([C@H](O)CCC(C)(C)O)[C@H]1CC[C@@]2(O)C3=CC(=O)[C@@H]4C[C@@H](O)[C@@H](O)C[C@]4(C)[C@@H]3CC[C@]12C	18.5% (inactive)	–
O=C(N[C@@H](COc1ccc2[nH]c(=O)[nH]c2c1)c1ccccc1)c1cccn(Cc2ccc(F)c(F)c2)c1=O	0% (inactive)	–
O=C(NCC1CCOCC1)c1cnc(Nc2ccc(Cl)cc2Cl)nc1C(F)(F)F	123% (inactive)	–
CC(O)=C(C#N)C(=O)Nc1cc(Br)ccc1Br	0% (inactive)	–
O=C(Oc1ccc([N+](=O)[O-])cc1)N1CCC(C(O)(c2ccc3c(c2)OCO3)c2ccc3c(c2)OCO3)CC1	-4.39% (inactive)	–
CCc1c(C(=O)C(N)=O)c2c(OCC(=O)O)cccc2n1Cc1ccccc1	-29.9% (inactive)	–
Cc1ccccc1-n1c(Cn2ncc3c(N)ncnc32)nc2cccc(C)c2c1=O	0% (inactive)	–
C[C@]12CC[C@H](O)CC1=CC[C@H]1[C@H]3CCC(=O)[C@@]3(C)CC[C@@H]12	75.9% (inactive)	–
CC(C)(O)C=CC(=O)[C@](C)(O)[C@H]1[C@H](O)C[C@]2(C)[C@@H]3CC=C4[C@@H](C=C(O)C(=O)C4(C)C)[C@]3(C)C(=O)C[C@@]12C	0% (inactive)	–
O=C(Nc1ccncc1)C(=O)c1cn(Cc2ccc(Cl)cc2)c2ccccc12	0% (inactive)	–
CC(=O)N(C)c1cccc(-c2ccnc3c(C(=O)c4cccs4)cnn23)c1	-0.709% (inactive)	–
CSCC[C@@H](NC(=O)[C@@H](Cc1ccccc1)NC(=O)CNC(=O)CNC(=O)[C@@H](N)Cc1ccc(O)cc1)C(=O)O	40% (inactive)	–
O=c1[nH]c2ccc(Cl)cc2c(N[C@@H]2CN3CCC2CC3)c1-c1nc2ccccc2[nH]1	285% (inactive)	–
O=C(Oc1ccc([N+](=O)[O-])cc1)N1CCN(Cc2cccc(Oc3ccccc3)c2)CC1	38.8% (inactive)	–

SMILES	activity change, negative = inhibition	Potency
C[C@]12CC[C@@H]3[C@@H](CCC4=CC(=O)CC[C@@H]43)[C@@H]1CC[C@@H]2OC(=O)CCc1ccccc1	33.5% (inactive)	–
COc1ccc(N(C(=O)Oc2c(C)cccc2C)c2ccnc(Nc3ccc(N4CCN(C)CC4)cc3)n2)c(OC)c1	194% (inactive)	–
COc1ccc2c(c1)[C@]13CCCCC1C(C2)N(C)CC3 (some centres undefined)	–	473 nM (active)
Cc1[nH]nc2ccc(-c3cncc(OC[C@@H](N)Cc4c[nH]c5ccccc45)c3)cc12	41.5% (inactive)	–
CC(C)[C@]12O[C@H]1[C@@H]1O[C@]13[C@]1(O[C@H]1C[C@H]1C4=C(CC[C@@]13C)C(=O)OC4)[C@@H]2O	249% (inactive)	–
CCOC(=O)Nc1ccc(NCc2ccc(F)cc2)cc1N	0% (inactive)	–
CC(=O)Nc1ccc(OC[C@](C)(O)C(=O)Nc2ccc([N+](=O)[O-])c(C(F)(F)F)c2)cc1	92.8% (inactive)	–
C=C1C[C@H]2[C@H]3CCC(=O)[C@@]3(C)CC[C@@H]2[C@@]2(C)C=CC(=O)C=C12	1.64% (inactive)	–
CC(C)(O)C(=O)Nc1ccc([N+](=O)[O-])c(C(F)(F)F)c1	173% (inactive)	–
CN1[C@H]2CC(O)C[C@H]1[C@H]1O[C@H]12 (some centres undefined)	97% (inactive)	–
CC(C)N(CCNC(=O)CN1CCCC1=O)C(C)C	87.9% (inactive)	–
CC(C)[C@]12O[C@@H]1[C@@H]1O[C@]13[C@]1(O[C@H]1C[C@@H]1C4=C(CC[C@@]13C)C(=O)OC4)[C@H]2O	144% (inactive)	–
CC(=O)OCC1=C(C(=O)O)N2C(=O)[C@@H](N)[C@@H]2SC1	166% (inactive)	–
Cc1c(N)nc([C@H](CC(N)=O)NC[C@@H](N)C(N)=O)nc1C(=O)N[C@H](C(=O)N[C@@H](C)[C@H](O)[C@@H](C)C(=O)N[C@@H](C(=O)NCCc1nc(-c2nc(C(=O)NCCC[S+](C)C)cs2)cs1)[C@@H](C)O)C(O[C@H]1O[C@H](CO)[C@H](O)[C@@H](O)[C@@H]1O[C@H]1O[C@H](CO)[C@@H](O)[C@H](OC(N)=O)[C@H]1O)c1cnc[nH]1 (some centres undefined)	55.5% (inactive)	–
CCC(=O)OC1CCC2C3CCC4=CC(=O)CC[C@@]4(C)C3CC[C@]12C (some centres undefined)	20.9% (inactive)	–
CCOC(=O)c1c(C(C#N)=CN)c2ccc(Cl)c(Cl)c2n1C	49.6% (inactive)	–
O=c1cccc2n1CC1CNC[C@H]2C1	-30.5% (inactive)	–
